Only a selection was taken, and hits are over-represented in it overall.
PD-1 reverse act: reversal of PD-1 mediated T-cell inhibition | AID 2316 | primary human CD4 T cells, PD-L1 beads, CellTiter-Glo 96 h | 29,000 tested, under 10 active | activation, % (test concentration not listed); call rule not given here
STK33 kin inh: human STK33 kinase inhibition. inhibition, % at 12.5 µM. Q9BYT3. ADP-Glo luminescence, MBP substrate. hit rate 0.44% among 27,000; in the data active = inhibition above about 20%; inconclusive = no clear call, values can overlap the other calls
Target sequence (Q9BYT3 whole entry, looked up): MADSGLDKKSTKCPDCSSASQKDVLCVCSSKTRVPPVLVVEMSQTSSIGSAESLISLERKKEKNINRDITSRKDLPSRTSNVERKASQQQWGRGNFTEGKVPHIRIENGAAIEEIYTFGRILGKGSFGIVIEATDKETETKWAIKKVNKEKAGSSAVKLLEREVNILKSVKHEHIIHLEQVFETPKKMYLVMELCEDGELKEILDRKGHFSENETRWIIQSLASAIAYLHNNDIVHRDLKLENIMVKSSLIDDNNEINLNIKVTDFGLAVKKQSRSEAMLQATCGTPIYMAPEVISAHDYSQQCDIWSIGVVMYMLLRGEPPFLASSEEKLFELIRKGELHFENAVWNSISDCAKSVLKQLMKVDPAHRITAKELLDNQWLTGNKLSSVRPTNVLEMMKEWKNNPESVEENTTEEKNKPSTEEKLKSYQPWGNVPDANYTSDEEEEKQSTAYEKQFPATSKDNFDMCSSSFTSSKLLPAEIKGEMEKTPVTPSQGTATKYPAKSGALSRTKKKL
NOMO-1 viab: STK33 inhibitor candidate reducing NOMO-1 cell viability; NOMO-1 AML viability, CellTiter-Glo luminescence, 72 h; hit rate 7.5% among 37,000; AID 2330; inhibition, % (test concentration not listed); in the data active = inhibition above about 80%; inconclusive = no clear call, values can overlap the other calls
Each line names hits and unclear results; the compound was inactive in the other large screens.

Cc1ccc(C)c(OCC(=O)Nc2cccc(-c3nnc(-c4ccco4)o3)c2)c1	none
COc1ccc(CN2C(=O)C(O)(CC(=O)c3cccs3)c3ccccc32)cc1OC (stereo unspecified)	NOMO-1 viab 106
C[C@H]1CN([C@@H](C)CO)C(=O)Cc2cc(N(C)C)ccc2O[C@H]1CN(C)S(=O)(=O)c1ccc(Cl)cc1	NOMO-1 viab 115
C[C@@H]1CN([C@H](C)CO)C(=O)c2cccc(NC(=O)Nc3ccc(C(F)(F)F)cc3)c2O[C@@H]1CN(C)C(=O)Nc1ccc(C(F)(F)F)cc1	NOMO-1 viab 98 (no result: STK33 kin inh)
COc1c(O)cc2c(=O)oc3c(OC)c(O[C@@H]4OC[C@@H](O)[C@H](O)[C@H]4O)cc4c(=O)oc1c2c34	none
CCOc1cc(C)c(Cl)cc1S(=O)(=O)n1cnc2ccccc21	none
COc1ccc(S(=O)(=O)N(C)C[C@H]2Oc3c(NC(=O)CCCCCC(=O)Nc4ccccc4N)cccc3C(=O)N([C@@H](C)CO)C[C@H]2C)cc1	none (no result: STK33 kin inh)
C[C@@H]1CN([C@@H](C)CO)C(=O)c2cc(NC(=O)Nc3ccccc3)ccc2O[C@H]1CN(C)Cc1ccc(Oc2ccccc2)cc1	NOMO-1 viab 112 (no result: STK33 kin inh)
C[C@@H]1CN([C@@H](C)CO)C(=O)Cc2cc(NC(=O)Cc3cn(C)c4ccccc34)ccc2O[C@@H]1CN(C)Cc1ccc(-c2ccccc2)cc1	none
COC(=O)c1ccc(Oc2ccc(Cl)cc2Cl)o1	none
COc1ncccc1C(=O)Nc1ccc(F)cc1F	none (no result: STK33 kin inh)
CCOc1ccc(NC(=O)C2CC(=O)NC(N3CCN(C)CC3)=N2)cc1 (stereo unspecified)	none
O=c1cc(-c2ccc(O)cc2)oc2cc(O)cc(O)c12	STK33 kin inh 54.3
C[C@H](CO)N1C[C@H](C)[C@@H](CN(C)C(=O)Nc2ccc(F)cc2)Oc2c(NC(=O)Nc3ccc(C(F)(F)F)cc3)cccc2C1=O	none (no result: PD-1 reverse act, STK33 kin inh)
COc1cc(OC)c(C2=NOC(C(=O)Nc3sc4c(c3C#N)CCC4)C2)cc1Cl (stereo unspecified)	none
O=C(CSc1nc2cc(Cl)ccc2s1)Nc1ccc2c(c1)OCCO2	none
CC(C)/C(N)=N/C(=S)Nc1ccccc1	none (no result: STK33 kin inh)
O=C(CSc1nc2cc(Cl)ccc2s1)Nc1ccc(I)cc1	none
COc1ccc(C(NC(=O)c2cccnc2)c2cc(Cl)c3cccnc3c2O)cc1OC (stereo unspecified)	NOMO-1 viab 109 (no result: PD-1 reverse act)
COc1ccc(CCNC(=O)C(=O)c2c(-c3ccccc3)[nH]c3ccccc23)cc1OC	none
COc1ccc(-c2nc(SCC(=O)Nc3ccc(Br)c(C)c3C)n[nH]2)cc1	none
COc1ccc(C)cc1S(=O)(=O)N1CCCC(C(=O)Nc2ccccc2)C1 (stereo unspecified)	none
CCOC(=O)c1c(NC(=O)CCN2CCC(C)CC2)sc2c1CC(C)(C)OC2	STK33 kin inh inconclusive
Cc1ccc(S(=O)(=O)Nc2ccc3c(c2)CC(=O)N([C@@H](C)CO)C[C@H](C)[C@H](CN(C)Cc2ccc(Oc4ccccc4)cc2)O3)cc1	NOMO-1 viab 120
O=C(COc1cccc(NC(=O)c2ccc(Cl)cc2)c1)c1ccccc1	none (no result: PD-1 reverse act)
COc1cccc(N(CC(=O)Nc2ccc(I)cc2C)S(C)(=O)=O)c1	none
C[C@@H]1CCCCO[C@@H](CN(C)Cc2ccc(Cl)c(Cl)c2)[C@@H](C)CN([C@H](C)CO)C(=O)c2cc(NC(=O)Nc3ccc(F)cc3)ccc2O1	NOMO-1 viab 134.4
COc1ccc(NC(=O)Nc2ccc3c(c2)C(=O)N([C@@H](C)CO)C[C@H](C)[C@H](CN(C)Cc2ccc(C(F)(F)F)cc2)O3)cc1	none
Cc1ccc(CC(=S)N2CCOCC2)cn1	none (no result: STK33 kin inh)
C[C@@H]1CCCCO[C@H](CN(C)Cc2ccc(Cl)c(Cl)c2)[C@@H](C)CN([C@H](C)CO)C(=O)c2cc(NC(=O)Nc3ccc(F)cc3)ccc2O1	NOMO-1 viab 125.7 (no result: PD-1 reverse act)
CCOc1ccc(NC(=O)c2c(NC(=O)c3ccco3)sc3c2CCCCC3)cc1	NOMO-1 viab 110 (no result: PD-1 reverse act)
O=c1cc(-c2ccccc2)nc2scc(-c3ccc(Cl)cc3)n12	none (no result: STK33 kin inh)
C[C@H]1CN([C@@H](C)CO)C(=O)c2cc(NC(=O)Nc3ccc(C(F)(F)F)cc3)ccc2O[C@H]1CN(C)Cc1ccc(Oc2ccccc2)cc1	NOMO-1 viab 83.0 (no result: STK33 kin inh)
COc1ccc(C(=O)NC(c2ccc(OC)c(OC)c2)c2cc(Cl)c3cccnc3c2O)cc1 (stereo unspecified)	NOMO-1 viab 122
Cc1ccc2ccc(C(Nc3ccccn3)c3ccccc3Cl)c(O)c2n1 (stereo unspecified)	NOMO-1 viab 106
Fc1cccc(Cl)c1CSc1ccccc1C1=NCCCN1	none (no result: STK33 kin inh)
Cc1ccc(C(=O)CSc2nnc(-c3ccco3)o2)o1	none
C[C@H](CO)N1C[C@H](C)[C@H](CN(C)Cc2ccc3c(c2)OCO3)Oc2ccc(NC(=O)Nc3ccc4c(c3)OCO4)cc2C1=O	NOMO-1 viab 93.4 (no result: STK33 kin inh)
C[C@@H]1CN([C@H](C)CO)C(=O)Cc2cc(NS(=O)(=O)c3ccc(F)cc3)ccc2O[C@H]1CN(C)CC1CC1	none
O=S(=O)(Nc1ncccn1)c1ccc(NC(=S)Nc2ccc(Oc3ccccc3)cc2)cc1	none (no result: PD-1 reverse act)
COc1ccccc1NC(=O)c1ccc(OCC(=O)Nc2cc(Cl)cc(Cl)c2)cc1	NOMO-1 viab 86
O=C(Nc1ccccc1)C(=S)N1CCOCC1	none (no result: STK33 kin inh)
O=C(COc1cc(O)c2c(=O)c3ccccc3oc2c1)c1cccc([N+](=O)[O-])c1	none
COC(=O)c1sc(=S)sc1C(=O)OC	NOMO-1 viab 96
C[C@@H]1CN([C@H](C)CO)C(=O)c2cccc(NC(=O)Nc3ccccc3)c2O[C@H]1CN(C)Cc1ccc(C(=O)Nc2ccccc2N)cc1	NOMO-1 viab 139 (no result: STK33 kin inh)
COc1ccc(S(=O)(=O)N(C)C[C@H]2OCCCC[C@@H](C)Oc3ccc(NS(=O)(=O)c4ccc(Cl)cc4)cc3C(=O)N([C@H](C)CO)C[C@@H]2C)cc1	none (no result: PD-1 reverse act, STK33 kin inh)
CCn1c(SCC(=O)Nc2ccc(Cl)cc2C)nnc1-c1ccncc1	none
O=C(CC1(O)C(=O)N(Cc2ccc(Cl)c(Cl)c2)c2ccccc21)c1ccc2c(c1)OCCO2 (stereo unspecified)	none
C[C@@H]1CN([C@@H](C)CO)C(=O)c2cccc(NC(=O)Nc3ccccc3)c2O[C@H]1CN(C)Cc1ccc(-c2ccccc2)cc1	NOMO-1 viab 93 (no result: STK33 kin inh)
C[C@]12CCC(=O)C=C1CC[C@@H]1C2CC[C@@]2(C)C1CC[C@@H]2C(=O)CO (stereo partly specified)	none
Cc1sc2ncn(CC(=O)Nc3cccc(Cl)c3C)c(=O)c2c1-c1ccccc1	none (no result: PD-1 reverse act)
COc1ccc(CN2C(=O)C(O)(CC(=O)c3ccc(C)s3)c3ccccc32)cc1OC (stereo unspecified)	NOMO-1 viab 114.1 (no result: PD-1 reverse act)
CCN(CC)C(=S)Oc1ccc(C#N)cc1	none (no result: STK33 kin inh)
Cn1c(SCC(=O)Nc2ccc(Br)cc2)nnc1-c1cccnc1	none
CSc1ccccc1NC(=O)C(C)n1nc([N+](=O)[O-])c(Br)c1C (stereo unspecified)	none
Cc1cc(=O)[nH]c(SCC(=O)c2cc(C(C)(C)C)c(O)c(C(C)(C)C)c2)n1	none (no result: PD-1 reverse act)

Assay outcomes: PubChem BioAssay, Broad Institute
